# Reference: the supplement of paper PMC11001985
# Compound: C#CCNC(=O)CCSSCCC(=O)NCCc1ccc(C=O)c(C=O)c1
# Test: lysine labeling ratio R10:1 (500 µM / 50 µM probe), SILAC-ABPP in living cells; higher = lower intrinsic lysine reactivity toward the probe, active = 2 or less
# Conditions: HeLa; probe concentrations 500 vs 50 µM
# Summary of the method: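 In PBS at room temperature, living HeLa cells grown with SILAC light or heavy labels were treated with 50 µM or 500 µM of an alkyne-tagged, disulfide-linked lysine probe, with label swaps in both directions. Analysis was by LC-MS/MS on a TIMS-TOF Pro after click to biotin-azide, neutravidin capture and DTT release. For each lysine, R is the median across forward and reverse replicates of the filtered median high-probe/low-probe MS1 peptide ratio, capped at 20.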
# UniProt Q07065, sequence (Q07065 whole entry): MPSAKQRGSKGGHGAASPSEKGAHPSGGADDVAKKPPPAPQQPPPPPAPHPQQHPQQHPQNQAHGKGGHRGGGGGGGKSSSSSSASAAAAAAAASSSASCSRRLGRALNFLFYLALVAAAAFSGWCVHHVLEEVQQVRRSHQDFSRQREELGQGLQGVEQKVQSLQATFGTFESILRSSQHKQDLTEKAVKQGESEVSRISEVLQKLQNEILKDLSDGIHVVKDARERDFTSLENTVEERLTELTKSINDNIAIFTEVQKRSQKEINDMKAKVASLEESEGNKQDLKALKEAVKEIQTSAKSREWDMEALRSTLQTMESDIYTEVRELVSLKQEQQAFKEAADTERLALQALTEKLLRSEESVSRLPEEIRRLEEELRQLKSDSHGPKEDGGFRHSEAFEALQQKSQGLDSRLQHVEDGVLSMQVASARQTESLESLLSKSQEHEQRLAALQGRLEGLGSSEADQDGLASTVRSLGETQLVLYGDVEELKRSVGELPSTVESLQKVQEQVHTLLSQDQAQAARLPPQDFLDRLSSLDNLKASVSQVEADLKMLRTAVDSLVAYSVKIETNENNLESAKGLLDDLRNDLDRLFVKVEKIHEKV
# UniProt P04406, sequence (P04406 whole entry, looked up): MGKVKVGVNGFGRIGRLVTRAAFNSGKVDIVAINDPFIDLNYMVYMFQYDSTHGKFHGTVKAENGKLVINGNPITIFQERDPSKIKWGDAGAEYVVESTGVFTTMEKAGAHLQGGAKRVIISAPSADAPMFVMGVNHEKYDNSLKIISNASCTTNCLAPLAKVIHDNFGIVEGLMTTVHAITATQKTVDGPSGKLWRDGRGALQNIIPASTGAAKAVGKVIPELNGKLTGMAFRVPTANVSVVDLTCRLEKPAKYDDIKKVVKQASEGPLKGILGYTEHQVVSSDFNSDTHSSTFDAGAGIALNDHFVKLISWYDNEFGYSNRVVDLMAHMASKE
# UniProt Q9HCM3, sequence (Q9HCM3 whole entry): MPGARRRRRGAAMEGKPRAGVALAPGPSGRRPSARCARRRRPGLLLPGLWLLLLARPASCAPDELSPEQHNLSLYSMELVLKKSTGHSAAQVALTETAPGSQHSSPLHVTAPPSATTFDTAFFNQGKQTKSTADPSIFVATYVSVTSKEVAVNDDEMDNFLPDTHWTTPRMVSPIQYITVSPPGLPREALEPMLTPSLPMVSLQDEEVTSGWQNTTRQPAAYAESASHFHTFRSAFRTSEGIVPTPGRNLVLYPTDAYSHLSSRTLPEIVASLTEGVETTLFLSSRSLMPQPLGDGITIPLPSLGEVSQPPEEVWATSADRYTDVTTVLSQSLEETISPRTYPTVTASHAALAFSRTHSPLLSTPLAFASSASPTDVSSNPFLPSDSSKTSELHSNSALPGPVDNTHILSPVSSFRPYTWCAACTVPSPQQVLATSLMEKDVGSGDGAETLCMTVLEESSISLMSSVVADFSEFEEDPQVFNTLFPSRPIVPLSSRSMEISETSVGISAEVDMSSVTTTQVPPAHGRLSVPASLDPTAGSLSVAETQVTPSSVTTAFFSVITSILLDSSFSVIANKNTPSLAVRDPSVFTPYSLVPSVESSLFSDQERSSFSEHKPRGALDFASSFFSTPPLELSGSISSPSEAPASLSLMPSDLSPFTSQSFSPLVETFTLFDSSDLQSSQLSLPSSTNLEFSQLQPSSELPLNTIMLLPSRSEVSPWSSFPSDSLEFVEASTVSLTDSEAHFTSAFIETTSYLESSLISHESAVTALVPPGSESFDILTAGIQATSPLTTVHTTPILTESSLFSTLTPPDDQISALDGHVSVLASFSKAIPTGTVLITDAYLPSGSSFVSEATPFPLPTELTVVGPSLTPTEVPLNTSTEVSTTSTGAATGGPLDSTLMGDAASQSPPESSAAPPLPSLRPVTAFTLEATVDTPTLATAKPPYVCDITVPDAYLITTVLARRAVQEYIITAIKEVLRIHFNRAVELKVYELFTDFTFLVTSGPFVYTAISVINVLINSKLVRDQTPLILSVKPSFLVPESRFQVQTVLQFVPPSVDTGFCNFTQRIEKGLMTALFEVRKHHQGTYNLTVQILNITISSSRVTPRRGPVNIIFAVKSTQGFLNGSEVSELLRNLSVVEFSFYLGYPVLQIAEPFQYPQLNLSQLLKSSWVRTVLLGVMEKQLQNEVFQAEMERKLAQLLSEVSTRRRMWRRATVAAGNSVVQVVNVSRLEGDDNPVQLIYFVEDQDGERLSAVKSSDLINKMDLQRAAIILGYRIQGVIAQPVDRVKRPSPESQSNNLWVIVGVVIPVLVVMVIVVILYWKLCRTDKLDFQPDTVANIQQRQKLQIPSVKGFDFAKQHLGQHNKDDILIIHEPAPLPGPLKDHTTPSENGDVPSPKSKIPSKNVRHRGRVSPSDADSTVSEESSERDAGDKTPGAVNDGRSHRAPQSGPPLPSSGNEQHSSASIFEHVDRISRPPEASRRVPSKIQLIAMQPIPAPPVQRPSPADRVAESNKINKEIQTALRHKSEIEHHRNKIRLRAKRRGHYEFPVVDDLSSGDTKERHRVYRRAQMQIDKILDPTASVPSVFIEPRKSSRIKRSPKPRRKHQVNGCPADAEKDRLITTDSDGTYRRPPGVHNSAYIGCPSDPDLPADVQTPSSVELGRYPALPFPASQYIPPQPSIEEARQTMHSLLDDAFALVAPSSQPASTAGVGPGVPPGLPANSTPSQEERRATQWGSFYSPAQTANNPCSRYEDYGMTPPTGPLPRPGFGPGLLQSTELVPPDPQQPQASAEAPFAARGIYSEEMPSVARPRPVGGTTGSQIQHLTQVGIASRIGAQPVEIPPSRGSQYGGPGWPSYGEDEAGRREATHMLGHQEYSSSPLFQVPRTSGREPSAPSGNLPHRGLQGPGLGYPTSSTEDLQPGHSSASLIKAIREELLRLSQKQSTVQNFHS
# UniProt Q969P0, sequence (Q969P0 whole entry): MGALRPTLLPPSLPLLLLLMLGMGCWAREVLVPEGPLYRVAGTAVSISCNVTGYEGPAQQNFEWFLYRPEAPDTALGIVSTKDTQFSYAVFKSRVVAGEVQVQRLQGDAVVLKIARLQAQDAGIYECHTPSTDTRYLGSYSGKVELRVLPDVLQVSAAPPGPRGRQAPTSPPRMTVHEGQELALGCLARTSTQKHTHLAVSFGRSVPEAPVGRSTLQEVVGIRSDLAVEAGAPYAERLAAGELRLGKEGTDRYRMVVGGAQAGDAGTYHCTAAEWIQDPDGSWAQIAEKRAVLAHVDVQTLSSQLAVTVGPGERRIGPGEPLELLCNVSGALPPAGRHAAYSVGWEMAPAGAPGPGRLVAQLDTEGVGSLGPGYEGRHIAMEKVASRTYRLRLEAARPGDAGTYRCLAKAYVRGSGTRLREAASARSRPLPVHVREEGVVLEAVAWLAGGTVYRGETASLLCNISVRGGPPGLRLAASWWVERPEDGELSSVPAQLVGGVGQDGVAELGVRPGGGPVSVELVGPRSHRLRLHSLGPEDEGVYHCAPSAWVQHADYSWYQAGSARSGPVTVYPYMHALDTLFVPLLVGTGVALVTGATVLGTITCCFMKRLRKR
# UniProt O43707, sequence (O43707 whole entry): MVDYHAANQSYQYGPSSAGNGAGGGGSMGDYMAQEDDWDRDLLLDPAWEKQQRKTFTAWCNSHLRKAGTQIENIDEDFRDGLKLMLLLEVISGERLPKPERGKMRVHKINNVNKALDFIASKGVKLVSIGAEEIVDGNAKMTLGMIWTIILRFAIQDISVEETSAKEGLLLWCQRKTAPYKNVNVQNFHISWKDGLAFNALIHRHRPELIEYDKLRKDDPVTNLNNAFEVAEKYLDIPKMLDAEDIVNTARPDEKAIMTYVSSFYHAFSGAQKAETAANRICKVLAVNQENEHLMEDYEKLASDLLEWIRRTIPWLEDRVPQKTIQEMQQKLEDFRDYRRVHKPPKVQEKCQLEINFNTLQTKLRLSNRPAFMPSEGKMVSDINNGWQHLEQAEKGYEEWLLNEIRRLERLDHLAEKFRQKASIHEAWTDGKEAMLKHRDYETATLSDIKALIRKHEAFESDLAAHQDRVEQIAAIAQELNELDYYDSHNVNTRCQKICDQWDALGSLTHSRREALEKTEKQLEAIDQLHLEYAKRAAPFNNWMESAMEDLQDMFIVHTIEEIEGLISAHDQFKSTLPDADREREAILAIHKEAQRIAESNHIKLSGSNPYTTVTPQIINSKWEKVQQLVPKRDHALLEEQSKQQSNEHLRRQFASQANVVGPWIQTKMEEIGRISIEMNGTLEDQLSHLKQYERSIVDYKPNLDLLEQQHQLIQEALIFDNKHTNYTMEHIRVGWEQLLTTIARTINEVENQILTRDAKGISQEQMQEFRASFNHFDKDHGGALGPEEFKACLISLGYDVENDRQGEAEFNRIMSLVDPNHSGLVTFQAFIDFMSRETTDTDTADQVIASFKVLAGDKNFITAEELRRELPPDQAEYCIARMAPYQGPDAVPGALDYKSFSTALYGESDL
# UniProt P21926, sequence (P21926 whole entry): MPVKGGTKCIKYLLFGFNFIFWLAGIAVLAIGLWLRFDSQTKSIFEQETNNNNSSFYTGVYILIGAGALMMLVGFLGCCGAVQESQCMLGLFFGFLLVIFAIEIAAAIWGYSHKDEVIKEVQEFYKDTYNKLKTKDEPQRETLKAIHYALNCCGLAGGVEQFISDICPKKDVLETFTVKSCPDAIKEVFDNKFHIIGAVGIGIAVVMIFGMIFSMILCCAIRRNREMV
# UniProt P61769, sequence (P61769 whole entry): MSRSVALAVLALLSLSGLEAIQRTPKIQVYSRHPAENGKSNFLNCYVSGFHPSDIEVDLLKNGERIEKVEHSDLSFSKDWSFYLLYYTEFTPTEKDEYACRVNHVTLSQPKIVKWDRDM
row,Target,lysine labeling ratio R10:1
1,ASPH (lysine site: K588) (UniProt Q12797),1.1 (active)
2,SERPINH1 (lysine site: K413) (UniProt P50454),4.84 (inactive)
3,UniProt P62805 (lysine site: K17),2.71 (inactive)
4,FRAS1 (lysine site: K3093) (UniProt Q86XX4),3.29 (inactive)
5,UniProt Q00341 (lysine site: K494),2.15 (inactive)
6,UniProt Q32P28 (lysine site: K662),5.32 (inactive)
7,CKAP4 (lysine site: K388) (UniProt Q07065),2.6 (inactive)
8,GAPDH (lysine site: K194) (UniProt P04406),6.75 (inactive)
9,FN1 (lysine site: K269) (UniProt P02751),9.87 (inactive)
10,MSN (lysine site: K391) (UniProt P26038),1.79 (active)
11,EEF2 (lysine site: K498) (UniProt P13639),3.9 (inactive)
12,SPTAN1 (lysine site: K229) (UniProt Q13813),3.87 (inactive)
13,KPNB1 (lysine site: K376) (UniProt Q14974),2.54 (inactive)
14,LNPEP (lysine site: K726) (UniProt Q9UIQ6),0.91 (active)
15,PFKP (lysine site: K109) (UniProt Q01813),1.5 (active)
16,RPS19 (lysine site: K143) (UniProt P39019),1.75 (active)
17,TGFBR3 (lysine site: K686) (UniProt Q03167),1.81 (active)
18,UniProt O95490 (lysine site: K494),1.07 (active)
19,CAPZA1 (lysine site: K19) (UniProt P52907),2.43 (inactive)
20,CD9 (lysine site: K133) (UniProt P21926),5.95 (inactive)

row,Target,lysine labeling ratio R10:1
1,ATP6V0A1 (lysine site: K70) (UniProt Q93050),0.55 (active)
2,KIAA1549 (lysine site: K1262) (UniProt Q9HCM3),0.805 (active)
3,B2M (lysine site: K111) (UniProt P61769),15.6 (inactive)
4,CCT2 (lysine site: K135) (UniProt P78371),2.8 (inactive)
5,CACNA2D1 (lysine site: K1048) (UniProt P54289),6.59 (inactive)
6,FLNB (lysine site: K1005) (UniProt O75369),4.49 (inactive)
7,UniProt Q15149 (lysine site: K3925),3.1 (inactive)
8,UniProt Q15149 (lysine site: K2706),3.69 (inactive)
9,UniProt Q9NYQ6 (lysine site: K316),3.81 (inactive)
10,UniProt P83731 (lysine site: K93),6.58 (inactive)
11,F11R (lysine site: K97) (UniProt Q9Y624),18.5 (inactive)
12,DSG2 (lysine site: K562) (UniProt Q14126),6.57 (inactive)
13,ITGAV (lysine site: K581) (UniProt P06756),0.709 (active)
14,IGSF8 (lysine site: K143) (UniProt Q969P0),2.9 (inactive)
15,PDCD6IP (lysine site: K313) (UniProt Q8WUM4),2.29 (inactive)
16,ACTN4 (lysine site: K760) (UniProt O43707),4.05 (inactive)
17,HSPA8 (lysine site: K251) (UniProt P11142),1.57 (active)
18,CKAP4 (lysine site: K223) (UniProt Q07065),2.5 (inactive)
19,IQGAP1 (lysine site: K274) (UniProt P46940),3.87 (inactive)
20,RBMX (lysine site: K163) (UniProt P38159),3.88 (inactive)
